# PubChem BioAssay AID2685 (National Center for Advancing Translational Sciences (NCATS), 2010)
# About 2,100 (0.66%) of roughly 320,000 compounds were called active. About 53% were inconclusive and are not listed. Calls come from the whole dose curve; as a rule, active = well fitted inhibition curve with a large enough effect in the signal ratio, with a control signal flat (not every such curve was filed as active); inconclusive = small, poorly fitted or top-dose-only effect, or effect the other way, or a change in a side signal; inactive = flat fitted curve, though single readings scatter; the % refers to the signal ratio. Only a selection was taken, and actives are over-represented in it overall.
# Assay: qHTS Assay for Lipid Storage Modulators in Drosophila S3 Cells;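 for cell number change: cells counted by Cell Tracker Red CMTPX staining in the red channel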; for lipid storage change, negative = inhibition: % is set by controls: 0 for no effect and ±100 for the full control effect
# Details: BODIPY lipid droplet fluorescence, 18-24 h, cells fed with added oleic acid; cell number change: measured here: cell count max response; series mostly up to 46.1 µM; lipid storage change, negative = inhibition: at the top concentration
# Outline: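 Drosophila S3 cells loaded with oleic acid (400 uM, as added) and compounds at several concentrations; lipid droplets imaged by 488-nm laser-scanning cytometry, 500–530 nm intensity and object ratio to cell channel. Percent activity normalized to 20 uM Triacsin C.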
# Potency is the fitted concentration of half-maximal effect.
SMILES,outcome,cell number change [%],"lipid storage change, negative = inhibition",Potency
CCC(=O)NC(C)c1cc(Cl)c2ccccc2c1O (centres undefined),–,-12.2,12.7% (inactive),–
O=C(CC1C(=O)NCCN1Cc1ccccc1)NC1CCCCCC1 (centres undefined),inactive,13.2,–,–
COCCNC(=O)CN(Cc1ccc(Cl)cc1)S(C)(=O)=O,–,-6.66,–,23.1 µM (active)
CCOC(=O)C1=NN(c2cccc(Cl)c2)C2=NC(C)=C(C(=O)OC)C(c3cccs3)N12 (centres undefined),–,-18.3,-3.04% (inactive),–
Cc1ccc(C)n1NC(=O)c1ccccc1,–,1.97,-7.54% (inactive),–
CCc1ccccc1NC(=O)CN(c1ccc(OC)cc1OC)S(=O)(=O)c1ccccc1,–,-14.4,–,2.91 µM (active)
COc1ccc([N+](=O)[O-])cc1NC(=O)c1cccnc1,–,9.82,-20.3% (inactive),–
O=C(COC(=O)C1COc2ccccc2O1)Nc1cccc(Cl)c1 (centres undefined),–,-13.4,3.3% (inactive),–
CC(=O)Nc1ccc(S(=O)(=O)N(C#N)c2nc(N(C)C)nc(N(C)C)n2)cc1,–,-23,0.237% (inactive),–
Cn1ccs/c1=N\S(=O)(=O)c1ccc(C(C)(C)C)cc1,–,-15.3,–,16.4 µM (active)
Cc1cc(F)c(F)c(C(=O)N2CCC(C)CC2)c1Cl,–,0.433,10.8% (inactive),–
COc1ccc(N2CCN(Cc3nc(N)nc(Nc4ccccc4OC)n3)CC2)cc1,–,-16.4,4.02% (inactive),–
COc1ccc(COC(=O)c2sc3nc4n(c(=O)c3c2C)CCC4)cc1,inactive,–,–,–
CN(Cc1ccccc1)C(=O)COc1ccccc1Cl,–,10.4,-17.2% (inactive),–
O=C1Nc2ccccc2C1(O)Cc1ccccn1 (centres undefined),–,-9.38,-6.05% (inactive),–
O=C(O)c1ccccc1-c1ccccc1C(=O)Nc1cccc(-c2nc3ccccc3o2)c1,–,14.5,4.74% (inactive),–
CC(c1ccc(O)cc1)(c1ccc(O)cc1)c1ccc(CCBr)cc1,–,-16,-11.7% (inactive),–
CCc1cccc(CC)c1NC(=O)C1SC(=Nc2ccccc2C)C(c2nc3ccccc3s2)=C1N (centres undefined),inactive,–,–,–
c1ccc(N2CCN(CCc3nnc4n3CCCCC4)CC2)cc1,–,1.29,-2.85% (inactive),–
CC(C)c1ccc2[nH]c3nc(SCC(=O)N4CCOCC4)nnc3c2c1,–,-11.8,-0.666% (inactive),–
CC(C)C[C@@H](CSc1ccc(Br)cc1)N1CCN(C)CCC1=O,inactive,-4.06,–,–
CCS(=O)(=O)c1ccc2oc(Nc3ccc(C(C)C)cc3)nc2c1,–,2.93,-3.92% (inactive),–
O=S(=O)(N/N=C/c1cn(Cc2ccccc2)c2ccccc12)c1ccccc1,–,-19.2,-12% (inactive),–

SMILES,outcome,cell number change [%],"lipid storage change, negative = inhibition",Potency
O=C(NN=C1C2CC3CC1CC(Cl)(C3)C2)c1ccccn1,–,10.9,8.32% (inactive),–
Cc1ccc(C(=O)NC(C(=O)OCc2cn3cc(Cl)ccc3n2)C(C)C)cc1 (centres undefined),–,6.32,–,5.17 µM (active)
CC(C)c1ccc2c(c1)[C@H]1OCC[C@H]1[C@@H](c1cccs1)N2,–,-7.55,21% (inactive),–
COc1ccc([C@@H]2C[C@@H](c3ccccc3)Oc3cc(OC)c(OC)c(OC)c32)cc1,–,-1.66,-12.6% (inactive),–
S=C1NCCOCCOCCOCCOCCN1,–,20.5,–,13 µM (active)
O=S(=O)(NCc1ccccc1)c1ccc(Cl)cc1,–,-16.1,-5.46% (inactive),–
CCOc1ccc(-c2cc(N3C(=O)Nc4ccccc4N3O)on2)cc1,–,24.4,–,23.1 µM (active)
COc1cc(OC)cc(C(=O)NC(C)CNc2ccc(Cl)cc2[N+](=O)[O-])c1 (centres undefined),–,-19.1,–,16.4 µM (active)
CC(OC(=O)Cc1ccc(Br)cc1)C(=O)NC1CCCCC1C (centres undefined),inactive,5.28,–,–
O=C1c2ccccc2C(=O)N1c1cccnc1,–,-5.37,–,25.9 µM (active)
O=S(=O)(NCc1cccnc1)c1ccc(Br)c2ccccc12,inactive,10.4,–,–
COc1ccc(OCC(=O)OCC(=O)NC2CCCCC2C)cc1 (centres undefined),–,5.06,-7.59% (inactive),–
Cc1cccc(C)c1NC(=S)NCCCN1CCCC1=O,–,-0.836,–,0.461 µM (active)
O=C(O)CSC1c2ccccc2C(=O)N1Cc1ccccc1 (centres undefined),–,-11.8,11% (inactive),–
Clc1ccc(OCc2nnc3n2CCCCC3)c(Cl)c1,–,–,4.84% (inactive),–
CCOC1=C/C(=C/c2c(N)n3nc(CC(=O)N4CCCC4)sc3nc2=O)C=CC1=O,inactive,-5.2,–,–
COc1ccc(CCNC(=O)Cn2cccc2C(=O)c2ccccc2)cc1OC,–,-21.4,–,25.9 µM (active)
COc1ccc(Nc2ccncc2[N+](=O)[O-])cc1,–,12.3,4.18% (inactive),–
COc1ccccc1N(/N=C1\Sc2ccccc2C1=O)C(C)=O,–,3.61,–,16.4 µM (active)
CC(C)COc1ccc(CSCCNC(=S)Nc2ccccc2)cc1,inactive,–,–,–
Cc1c(CC(=O)N2CCC(C(N)=O)CC2)c(=O)oc2cc3c(cc12)CCC1(CCCCC1)O3,–,-23.7,–,13 µM (active)
O=C(NCCCN1CCOCC1)c1ccc2ccccc2c1,inactive [at 0.0737 µM],–,–,–
CCN(Cc1ccccc1)C(c1ccncc1)c1nnnn1C(C)(C)C (centres undefined),–,1.49,8.87% (inactive),–

SMILES,outcome,cell number change [%],"lipid storage change, negative = inhibition",Potency
COc1cccc(C2=NOC(C(=O)Nc3cccnc3Cl)C2)c1 (centres undefined),inactive,3.11,–,–
Cc1ccc(N(CC(N)=O)C2SC(=O)NC2=O)cc1 (centres undefined),–,8.58,-4.95% (inactive),–
CC1(C)N=C(/C=N/O)CN1O,–,1.43,–,6.51 µM (active)
CC(=O)N1N=C(c2ccc(Cl)cc2)CC1c1ccco1 (centres undefined),–,10.2,26.9% (inactive),–
COc1ccc(C(=O)N2CCCC(CCC(=O)N3CCN(c4ccccn4)CC3)C2)cc1 (centres undefined),–,-15.8,–,8.2 µM (active)
COc1ccc(NC2CCCN(C(=O)CN3C(=O)c4ccccc4C3=O)C2)cc1OC (centres undefined),–,-13.7,–,18.4 µM (active)
O=C(NCC1CCCO1)c1ccc(NS(=O)(=O)c2cccc([N+](=O)[O-])c2)cc1 (centres undefined),–,5.5,-23.3% (inactive),–
C=CCn1c(SCc2ccc(C(=O)NCCO)cc2)nc2sc(C)c(C)c2c1=O,–,22.5,3.04% (inactive),–
COc1ccc(NC(=O)c2cc3n(n2)C(C(F)(F)F)CC(c2ccc4c(c2)OCO4)N3)cc1OC (centres undefined),–,-18.2,–,16.4 µM (active)
COc1nc(C#N)nc(N(C)C)n1,–,-4.25,-8.69% (inactive),–
CCn1cc(CN2CCN(Cc3ccc(OC)c(C)c3C)C(CCO)C2)c(C)n1 (centres undefined),–,2.86,24% (inactive),–
CSc1ccc(CN2CCCC(N3CCN(c4ccccc4)CC3)C2)cc1 (centres undefined),–,-9.94,12.6% (inactive),–
Cc1cccn2c(=O)c(/C=C(\C#N)S(=O)(=O)c3ccccc3)c(Oc3ccc(Cl)cc3)nc12,–,-10.2,2.66% (inactive),–
COC(=O)Nc1ccc(S(=O)(=O)N2CCN(c3ccc(F)cc3)CC2)cc1,inactive,–,–,–
N=c1c(C(=O)NCCc2ccccc2)cc2c(=O)n3ccccc3nc2n1CCCN1CCOCC1,–,-19,–,6.51 µM (active)
CCc1c(C)sc(NC(=O)c2cc(C(C)C)on2)c1C#N,–,4.86,4.2% (inactive),–
CC(=O)N(Cc1ccco1)C1(C(=O)NC2CCCC2)CCCCC1,–,3.24,–,14.6 µM (active)
CCC(OC(=O)c1cccs1)C(=O)NCc1ccc(C)cc1 (centres undefined),–,-0.108,-3.65% (inactive),–
CCn1c(=O)cc(OCC(=O)Nc2ccc(C)cn2)c2ccccc21,–,8,23.2% (inactive),–
CS(=O)(=O)N1CCC(C(=O)Nc2ccc(Cl)c(Cl)c2)CC1,–,-6.77,17.7% (inactive),–
Cc1ccc(-n2nnnc2SCC(=O)NC2CCCc3ccccc32)c(C)c1 (centres undefined),–,–,16.2% (inactive),–
O=c1[nH]c2ccccc2nc1Cc1ccccc1,–,-29.6,10.2% (inactive),–
Cc1cn(Cc2ccccc2)c(=O)[nH]c1=O,–,-5.94,-2.22% (inactive),–

SMILES,outcome,cell number change [%],"lipid storage change, negative = inhibition",Potency
CN(C)CCCNC(=O)C(=O)NCC1OCCN1S(=O)(=O)c1cccs1 (centres undefined),–,1.62,-20.9% (inactive),–
COC(=O)Nc1ccc(Cn2cc(C(F)(F)F)ccc2=O)cc1,–,17.3,-2.52% (inactive),–
CCN1C(=O)c2cccc3c(Cl)ccc1c23,–,-17.2,17.8% (inactive),–
Cc1ccc(-n2nc3c(c2NC(=O)C2CCCC2)CS(=O)(=O)C3)cc1,inactive,-12.8,–,–
CCn1cc(CN2CCC(n3nccc3NC(=O)c3ccc(OC)cc3)CC2)cn1,–,-5.94,3.07% (inactive),–
CC(=O)Nc1cc(C(F)(F)F)ccc1N1CCOCC1,inactive,3.32,–,–
O=C1C(=O)N(CCN2CCOCC2)C(c2ccccn2)/C1=C(/O)c1ccccc1 (centres undefined),–,1.37,3.62% (inactive),–
Cc1ccc(S(=O)(=O)c2cc3c(=O)n4ccccc4nc3n(C3CCCC3)c2=N)cc1,inactive,-1.32,–,–
CC1=N/C(=C/c2ccco2)C(=O)O1,–,-0.878,0.0552% (inactive),–
C=C1CCN(C(C(=O)OC)C(C)C)S(=O)(=O)c2ccccc21 (centres undefined),–,0.159,-1.62% (inactive),–
CC(NS(=O)(=O)c1ccc(CCC(=O)NCc2cccnc2)cc1)c1ccccc1 (centres undefined),–,-3.81,0.909% (inactive),–
COc1ccccc1C1NC(=O)NC(C)=C1C(=O)OC1CCCCC1 (centres undefined),–,-18.5,-7.89% (inactive),–
CC(=O)c1ccc([N+](=O)[O-])c(CS(=O)(=O)c2ccc(Cl)cc2)c1,–,12.3,13% (inactive),–
Cc1ccc(OCc2nnc(SCC(=O)NC3CCCCC3)n2C)cc1,inactive,20.5,–,–
CN(CCCNC(=O)COc1cc(=O)n(C)c2ccccc12)Cc1ccccc1,–,1.19,6.06% (inactive),–
COc1ccccc1-c1nnc(SCC(=O)Nc2ccc(S(N)(=O)=O)cc2)n1N,–,6.66,-0.686% (inactive),–
Nc1ncc(Br)cc1S(=O)(=O)NC1CCCCC1,inactive,6.11,–,–
COC(=O)c1ccccc1Oc1ccc(NC(=O)CCCl)cc1,–,-3.28,7.03% (inactive),–
COc1ccc(CCN(Cc2cc3ccc(C)cc3[nH]c2=O)C(C)=O)cc1OC,inactive,–,–,–
COc1ccc(CNc2ncccn2)cc1OC,–,2.02,-2.64% (inactive),–
CC1=CC(=Nc2c(C)n(C)n(-c3ccccc3)c2=O)C=CC1=O,inactive,4.9,–,–
Cc1cc(C(=O)COC(=O)/C=C/c2cccc(Br)c2)c(C)n1C,–,–,-6.39% (inactive),–
Cc1ccc(CS(=O)Cc2ccc(C(=O)N3CCN(c4ccccn4)CC3)o2)cc1 (centres undefined),–,–,–,7.31 µM (active)
